# Source: the supplement of paper PMC10849652
# Targets with a hit are over-represented here; the source holds about 7,900 in all. About 0.6% of all pairs of compound and target were hits. Unmarked numbers belong to inactive results.
# Compound: CN1CCN(c2nc(C3=C(c4c[nH]c5ccccc45)C(=O)NC3=O)c3ccccc3n2)CC1 [sotrastaurin]
# Test: log2 fold change, soluble protein after heating vs DMSO (PISA); higher = thermal stabilisation; K562 cells, 10 uM, 30 min; active = over 0.2 and 3.5 SD of the protein, either way, in both replicates (recomputed)
# Summary of the method: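 K562 cells at 2×10^6 cells/mL were exposed to 10 μM compound for 30 min, then aliquots were heated for 3 min across 48°C-58°C, pooled, and extracted in PBS containing 0.5% NP-40 at 4°C. The supernatant after 21,000xg for 90 min was taken as soluble protein and measured by TMTpro 16plex LC-MS/MS with channel sums equalised. Thermal stability is reported relative to control samples, with values from duplicates. Fold changes are given on a log2 scale.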
# Chain of UniProt O75323 (O75323 whole entry, looked up): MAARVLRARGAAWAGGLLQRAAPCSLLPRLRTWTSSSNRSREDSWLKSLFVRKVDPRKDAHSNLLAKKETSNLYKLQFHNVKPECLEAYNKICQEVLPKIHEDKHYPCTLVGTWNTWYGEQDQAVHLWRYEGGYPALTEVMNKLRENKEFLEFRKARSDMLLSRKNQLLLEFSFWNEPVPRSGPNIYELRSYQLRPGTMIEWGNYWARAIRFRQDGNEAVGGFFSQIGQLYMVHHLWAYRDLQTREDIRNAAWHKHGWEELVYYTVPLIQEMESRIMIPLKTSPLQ
# Chain of UniProt Q12986 (Q12986 whole entry, looked up): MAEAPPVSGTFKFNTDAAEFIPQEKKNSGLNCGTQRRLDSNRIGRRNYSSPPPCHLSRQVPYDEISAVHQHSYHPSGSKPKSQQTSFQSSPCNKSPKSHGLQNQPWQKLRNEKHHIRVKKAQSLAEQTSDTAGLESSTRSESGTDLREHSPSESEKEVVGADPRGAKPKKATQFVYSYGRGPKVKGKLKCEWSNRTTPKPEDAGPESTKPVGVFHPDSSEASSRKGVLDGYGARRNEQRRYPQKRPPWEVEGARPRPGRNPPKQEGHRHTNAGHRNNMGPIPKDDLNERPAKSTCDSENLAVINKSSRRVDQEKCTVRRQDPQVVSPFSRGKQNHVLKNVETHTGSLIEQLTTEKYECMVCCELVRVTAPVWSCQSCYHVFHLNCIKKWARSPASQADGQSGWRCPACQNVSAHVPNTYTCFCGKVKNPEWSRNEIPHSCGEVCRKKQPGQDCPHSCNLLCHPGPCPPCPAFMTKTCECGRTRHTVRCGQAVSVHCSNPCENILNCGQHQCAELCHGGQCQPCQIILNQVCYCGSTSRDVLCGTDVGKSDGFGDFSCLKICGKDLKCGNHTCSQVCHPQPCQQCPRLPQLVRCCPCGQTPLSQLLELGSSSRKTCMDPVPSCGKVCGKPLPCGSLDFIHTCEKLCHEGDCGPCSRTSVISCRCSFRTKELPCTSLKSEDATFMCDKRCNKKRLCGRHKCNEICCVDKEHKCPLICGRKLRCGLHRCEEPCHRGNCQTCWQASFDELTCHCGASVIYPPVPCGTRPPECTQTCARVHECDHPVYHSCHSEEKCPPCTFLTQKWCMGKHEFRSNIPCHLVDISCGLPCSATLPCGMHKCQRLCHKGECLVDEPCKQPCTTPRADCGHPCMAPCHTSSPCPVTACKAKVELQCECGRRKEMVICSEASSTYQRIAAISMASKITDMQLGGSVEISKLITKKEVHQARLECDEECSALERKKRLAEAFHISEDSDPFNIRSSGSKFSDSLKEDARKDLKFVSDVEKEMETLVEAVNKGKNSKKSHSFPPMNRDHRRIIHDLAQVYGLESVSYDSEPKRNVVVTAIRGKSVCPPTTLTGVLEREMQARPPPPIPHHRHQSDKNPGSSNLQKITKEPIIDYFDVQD
# Chain of UniProt Q8WX92 (Q8WX92 whole entry, looked up): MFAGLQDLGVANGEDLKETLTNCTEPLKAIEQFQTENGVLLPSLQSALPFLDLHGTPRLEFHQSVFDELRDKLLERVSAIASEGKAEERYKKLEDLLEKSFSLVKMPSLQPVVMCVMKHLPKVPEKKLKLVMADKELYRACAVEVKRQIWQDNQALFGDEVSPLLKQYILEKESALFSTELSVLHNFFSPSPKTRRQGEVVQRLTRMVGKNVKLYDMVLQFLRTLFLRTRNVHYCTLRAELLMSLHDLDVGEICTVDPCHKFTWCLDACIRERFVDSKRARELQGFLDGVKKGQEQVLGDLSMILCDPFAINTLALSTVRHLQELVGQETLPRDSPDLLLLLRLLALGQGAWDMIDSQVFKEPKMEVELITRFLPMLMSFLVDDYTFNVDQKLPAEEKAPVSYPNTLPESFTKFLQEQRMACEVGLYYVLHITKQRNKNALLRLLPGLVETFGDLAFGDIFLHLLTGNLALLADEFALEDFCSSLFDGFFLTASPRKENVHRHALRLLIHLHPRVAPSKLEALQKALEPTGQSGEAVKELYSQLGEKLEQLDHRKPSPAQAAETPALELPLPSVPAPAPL
# Chain of UniProt Q9H3P2 (Q9H3P2 whole entry, looked up): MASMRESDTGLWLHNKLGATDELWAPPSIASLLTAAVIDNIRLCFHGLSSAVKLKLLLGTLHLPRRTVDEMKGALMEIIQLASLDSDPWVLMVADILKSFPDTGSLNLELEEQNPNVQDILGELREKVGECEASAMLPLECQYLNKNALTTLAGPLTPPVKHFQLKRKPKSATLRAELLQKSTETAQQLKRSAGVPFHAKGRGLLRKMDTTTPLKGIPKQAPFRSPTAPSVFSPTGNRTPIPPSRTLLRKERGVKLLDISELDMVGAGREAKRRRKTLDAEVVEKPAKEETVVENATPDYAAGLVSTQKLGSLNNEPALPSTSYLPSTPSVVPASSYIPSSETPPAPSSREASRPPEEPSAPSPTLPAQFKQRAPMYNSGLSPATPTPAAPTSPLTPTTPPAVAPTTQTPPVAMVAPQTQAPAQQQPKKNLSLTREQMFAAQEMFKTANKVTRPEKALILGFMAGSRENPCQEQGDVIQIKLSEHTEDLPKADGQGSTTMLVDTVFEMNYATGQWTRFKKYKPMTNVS
# Chain of UniProt Q13469 (Q13469 whole entry, looked up): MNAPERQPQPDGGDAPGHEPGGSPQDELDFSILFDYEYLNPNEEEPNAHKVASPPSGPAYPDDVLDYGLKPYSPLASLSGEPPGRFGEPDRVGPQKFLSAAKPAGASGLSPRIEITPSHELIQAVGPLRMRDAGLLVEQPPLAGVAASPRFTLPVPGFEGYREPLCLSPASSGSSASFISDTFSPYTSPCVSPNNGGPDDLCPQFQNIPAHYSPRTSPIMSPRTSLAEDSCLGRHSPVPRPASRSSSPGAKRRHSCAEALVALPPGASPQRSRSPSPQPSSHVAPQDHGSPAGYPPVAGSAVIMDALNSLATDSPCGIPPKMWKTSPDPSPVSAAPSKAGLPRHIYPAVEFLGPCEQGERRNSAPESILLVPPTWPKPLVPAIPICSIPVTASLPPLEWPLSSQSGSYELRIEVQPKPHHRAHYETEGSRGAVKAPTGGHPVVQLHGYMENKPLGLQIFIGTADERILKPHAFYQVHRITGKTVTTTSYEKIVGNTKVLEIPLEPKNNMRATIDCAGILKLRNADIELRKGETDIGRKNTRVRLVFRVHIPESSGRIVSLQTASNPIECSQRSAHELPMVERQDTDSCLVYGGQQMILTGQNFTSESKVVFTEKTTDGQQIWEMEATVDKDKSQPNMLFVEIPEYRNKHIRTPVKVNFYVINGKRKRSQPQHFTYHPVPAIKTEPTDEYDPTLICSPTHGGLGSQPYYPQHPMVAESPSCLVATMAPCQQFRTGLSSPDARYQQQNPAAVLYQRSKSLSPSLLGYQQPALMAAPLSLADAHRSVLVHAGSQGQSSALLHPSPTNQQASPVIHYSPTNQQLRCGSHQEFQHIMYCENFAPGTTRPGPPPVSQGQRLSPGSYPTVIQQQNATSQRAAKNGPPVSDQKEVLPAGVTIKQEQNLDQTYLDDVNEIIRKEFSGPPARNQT
# Chain of UniProt O00217 (O00217 whole entry, looked up): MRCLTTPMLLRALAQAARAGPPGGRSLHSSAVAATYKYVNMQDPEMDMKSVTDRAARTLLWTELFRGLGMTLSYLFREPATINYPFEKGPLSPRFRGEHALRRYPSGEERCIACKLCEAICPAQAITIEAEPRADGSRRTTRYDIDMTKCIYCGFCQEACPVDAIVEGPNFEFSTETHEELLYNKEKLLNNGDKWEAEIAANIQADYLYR
# Chain of UniProt P00846 (P00846 whole entry, looked up): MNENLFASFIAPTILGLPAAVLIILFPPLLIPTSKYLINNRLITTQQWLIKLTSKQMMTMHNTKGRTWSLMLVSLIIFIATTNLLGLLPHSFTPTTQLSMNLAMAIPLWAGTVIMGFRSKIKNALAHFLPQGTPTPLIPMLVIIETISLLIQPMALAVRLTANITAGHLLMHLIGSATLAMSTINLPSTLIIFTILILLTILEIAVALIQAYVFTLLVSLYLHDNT
# Chain of UniProt O60934 (O60934 whole entry, looked up): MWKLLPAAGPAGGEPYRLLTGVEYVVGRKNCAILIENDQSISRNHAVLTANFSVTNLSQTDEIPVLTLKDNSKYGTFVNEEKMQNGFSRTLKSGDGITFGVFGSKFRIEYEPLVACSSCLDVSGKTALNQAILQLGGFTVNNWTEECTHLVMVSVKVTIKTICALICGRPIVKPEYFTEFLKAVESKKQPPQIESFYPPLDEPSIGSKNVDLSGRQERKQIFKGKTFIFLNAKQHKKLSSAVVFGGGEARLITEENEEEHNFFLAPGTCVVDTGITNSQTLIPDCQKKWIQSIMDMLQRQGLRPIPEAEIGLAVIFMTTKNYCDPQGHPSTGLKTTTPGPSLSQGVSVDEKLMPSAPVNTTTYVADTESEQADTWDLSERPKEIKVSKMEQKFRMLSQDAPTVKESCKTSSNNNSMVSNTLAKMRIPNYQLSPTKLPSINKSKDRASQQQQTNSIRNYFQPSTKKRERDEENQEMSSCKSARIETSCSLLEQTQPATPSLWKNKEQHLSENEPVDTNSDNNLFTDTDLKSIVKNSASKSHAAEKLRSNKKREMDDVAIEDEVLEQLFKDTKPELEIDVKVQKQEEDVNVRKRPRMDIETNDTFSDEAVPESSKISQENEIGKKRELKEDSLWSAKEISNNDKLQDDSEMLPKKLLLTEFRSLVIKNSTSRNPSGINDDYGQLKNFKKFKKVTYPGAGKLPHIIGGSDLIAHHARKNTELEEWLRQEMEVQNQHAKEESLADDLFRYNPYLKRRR
# Chain of UniProt Q9HAN9 (Q9HAN9 whole entry, looked up): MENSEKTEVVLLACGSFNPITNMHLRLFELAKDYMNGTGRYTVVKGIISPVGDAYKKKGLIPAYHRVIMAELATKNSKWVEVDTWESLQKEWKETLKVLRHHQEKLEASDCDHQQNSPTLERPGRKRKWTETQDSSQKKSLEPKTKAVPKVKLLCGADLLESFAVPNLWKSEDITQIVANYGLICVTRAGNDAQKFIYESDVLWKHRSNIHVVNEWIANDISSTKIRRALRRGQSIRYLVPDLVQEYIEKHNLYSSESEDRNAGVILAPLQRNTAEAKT
row,Target,log2 fold change
1,NELFB isoform 2 (UniProt Q8WX92),-0.065
2,MRPL50 (UniProt Q8N5N7),-0.048
3,MRPL46 (UniProt Q9H2W6),-0.073
4,NOP56 (UniProt O00567),0.018
5,MTHFS (UniProt P49914),-0.017
6,MKNK1 (UniProt Q9BUB5),-0.088
7,NMNAT1 (UniProt Q9HAN9),-0.033
8,MT-ATP6 (UniProt P00846),-0.059
9,NFATC3 (UniProt Q12968),-0.451 (active)
10,NELFA (UniProt Q9H3P2),-0.023
11,OSTM1 (UniProt Q86WC4),0.007
12,NDUFS8 (UniProt O00217),-0.061
13,MITD1 (UniProt Q8WV92),-0.002
14,NFX1 (UniProt Q12986),-0.09
15,NBN (UniProt O60934),-0.03
16,NDUFS7 (UniProt O75251),0.014
17,"NA, A0A096LPI6",0.017
18,NSMCE2 (UniProt Q96MF7),-0.095
19,NIPSNAP2 (UniProt O75323),-0.082
20,MRPS10 (UniProt P82664),-0.076

row,Target,log2 fold change
1,NNT (UniProt Q13423),0
2,NEU1 (UniProt Q99519),0
3,NOL11 (UniProt Q9H8H0),0.022
4,MRPS25 (UniProt P82663),-0.059
5,MRPS5 (UniProt P82675),-0.124
6,NMT2 (UniProt O60551),0.007
7,NEDD4L (UniProt Q96PU5),-0.063
8,NR2C2 isoform 2 (UniProt P49116),-0.041
9,P4HA2 (UniProt O15460),-0.033
10,OSTC (UniProt Q9NRP0),-0.05
11,NFATC2 (UniProt Q13469),-0.166
12,PAFAH1B2 (UniProt P68402),0.097
13,"NA, A0A0B4J2A0",0.044
14,OXSM (UniProt Q9NWU1),0.067
15,NDUFA12 (UniProt Q9UI09),-0.017
16,NOP58 (UniProt Q9Y2X3),-0.008
17,MSTO1 (UniProt Q9BUK6),0.025
18,MRPS27 isoform 2 (UniProt Q92552),-0.089
19,MYL12B (UniProt O14950),-0.012
